IL1B secr inh: inhibitors of inflammasome signaling (IL-1 beta secretion). activity change, % at 57.5 µM. actives 4.7% (n = 360,000). AID 743279. THP-1 LPS/ATP IL-1B secretion, AlphaLISA, 16 h; hits give low values; in the data active = activity change below about -50%; inconclusive = mostly about -30% to -49%
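THP-1 cells pretreated 1 hr with compounds (up to 57.5 uM final), then stimulated with LPS (250 ng/mL final) plus ATP (1.25 mM final); secreted IL-1B measured by AlphaLISA after 16 hr, decreased signal indicating inhibition.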
TDP1 cell noCPT: qHTS for Inhibitors of human tyrosyl-DNA phosphodiesterase 1 (TDP1): qHTS in cells in absence of CPT; DT40 Tdp1-/- hTDP1 cells, no CPT, ATP luminescence, 48 h; Potency, µM (highest dose often 46.2 µM), most hits filed as inhibitors; actives 15% (n = 420,000); AID 686978, 2013; also: nearly all actives have a fitted effect of over 55% in size
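DT40 Tdp1-/-;hTDP1 cells, no CPT (DMSO vehicle only), 400 cells/well; compounds pin-transferred; ≥48 hr, 37 °C; CellTiter-Glo 30 min RT dark, luminescence read.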
HT1080 IDH1KD tx: HT-1080 IDH1 knockdown cell toxicity (counter line); HT-1080 IDH1 knockdown viability, ATP luminescence, 48 h; Potency, µM (highest dose often 46.1 µM), usual class: cytotoxic; actives 2% (n = 360,000); AID 686971
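After a 2 h attachment period, IDH1KD HT-1080 cells took pin-transferred compound for 48 h at 37 °C; ATP-based luminescence after 10 min room-temperature reagent incubation reported viability.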
ELG1 repair inh: ELG1-dependent DNA repair inhibition; HEK293T ELG1-luciferase reporter, luminescence, 16 h; DNA damage induced by 5-fluorouridine; Potency, µM (titrated, usually from 46.1 µM), most hits filed as inhibitors; actives 2.3% (n = 330,000); also: nearly all actives have a fitted effect of over 55% in size
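Reporter activity after DNA damage by 5-fluorouridine is monitored. Compound-treated cells incubate 16 hr at 37 °C, then ONE-Glo is added for 30 min before luminescence reading.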
TDP1 cell CPT: DT40-hTDP1 cell growth loss with CPT. chicken DT40 Tdp1-/-;hTDP1 cells + 20 nM CPT, ATP luminescence, 48 h. Potency, µM (series often up to 46.2 µM), hits mostly inhibitors. actives 12% (n = 420,000); also: nearly all actives have a fitted effect of over 55% in size
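Chicken DT40 Tdp1-/- cells complemented with human TDP1, 400 cells/well, exposed to compounds plus 20 nM camptothecin for at least 48 h at 37 C; viability read as ATP content by CellTiter-Glo luminescence.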
HT1080NT lethal: kills 2HG-producing HT-1080-NT fibrosarcoma cells; actives 1.6% (n = 360,000); HT-1080-NT fibrosarcoma viability, CellTiter-Glo ATP luminescence, 48 h; Potency, µM (top dose mostly 46.1 µM), actives largely listed as cytotoxic;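 also: NT is the 2HG producing partner of a matched IDH1 knockdown line; nearly all actives have a fitted effect of over 55% in size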
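HT-1080-NT fibrosarcoma cells (2HG-overproducing), 750 cells/well in RPMI with 5% FBS, dosed after 2 h and incubated 48 h at 37C. CellTiter-Glo luminescence normalized to DMSO and no-cell wells; concentration-response curves fitted and classed.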
Large screens that a line does not name were inactive. Shown are actives, neighbours in structure and some others; about 19% of the full set was active somewhere. Unless noted, calls follow the shape of the dose curve; as a rule, active = well fitted curve in the direction sought with a large enough effect; inconclusive = small, poorly fitted or top-dose-only effect, or another doubt; inactive = no such curve, though single readings can be large; an effect the other way counts as inactive or inconclusive.

CCOC(=O)c1ccc(NC(=O)c2c(NCc3cccc(OC)c3OC)sc3c2CCC3)cc1	TDP1 cell noCPT 21µM, TDP1 cell CPT 15µM (no result: IL1B secr inh, HT1080 IDH1KD tx, ELG1 repair inh, HT1080NT lethal)
CN1C(=O)/C(=C/c2ccccc2Cl)Sc2ccc(C(=O)N3CCCC3)cc21	TDP1 cell noCPT 26µM, ELG1 repair inh inconclusive, TDP1 cell CPT inconclusive
C=CCNC(=S)N1CCC(C(=O)c2ccc(C)cc2)CC1	TDP1 cell noCPT inconclusive, TDP1 cell CPT 25.9µM
CC[C@@]1(C(=O)OC)N[C@H](CN(C)C(=O)Nc2ccc(F)cc2)[C@@H]2C(=O)N(C)C(=O)[C@@H]21	ELG1 repair inh inconclusive
O=C(O)CSc1nnc(-c2cccc(S(=O)(=O)N3CCOCC3)c2)n1-c1ccc(F)cc1	none
C=CCC1[C@H](C)[C@H]2[C@@H]3CC[C@@H](C3)[C@H]2CN1S(=O)(=O)c1ccc(C)cc1 (stereo partly specified)	TDP1 cell noCPT inconclusive, HT1080 IDH1KD tx inconclusive, TDP1 cell CPT 18µM
COc1ccc(-n2c(=O)c3sc4ccccc4c3n(Cc3ccccc3C)c2=O)cc1OC	none (no result: IL1B secr inh, HT1080 IDH1KD tx, ELG1 repair inh, HT1080NT lethal)
CSc1cccc(CNC(=O)C2CCC(=O)N(CCc3ccccc3)C2)c1 (stereo unspecified)	TDP1 cell noCPT inconclusive, TDP1 cell CPT inconclusive (no result: ELG1 repair inh)
CCCCN(CCCC)CC(O)COc1ccccc1Br (stereo unspecified)	IL1B secr inh inconclusive, TDP1 cell noCPT 16µM, HT1080 IDH1KD tx inconclusive, TDP1 cell CPT inconclusive
O=C(NCc1ccccc1)c1cccc2c(-c3ccc(F)c(F)c3)coc12	TDP1 cell noCPT inconclusive, HT1080 IDH1KD tx inconclusive, TDP1 cell CPT inconclusive, HT1080NT lethal inconclusive (no result: ELG1 repair inh)
O=C(NC1CCCCC1)C1c2ccccc2OCC(=O)N1CCc1c[nH]c2ccccc12 (stereo unspecified)	TDP1 cell noCPT 25.9µM, HT1080 IDH1KD tx 25.9µM (no result: ELG1 repair inh)
Cc1cccc(C)c1Nc1sc(C(=O)c2ccccc2)c(N)c1C(=O)Nc1ccc(F)cc1	TDP1 cell noCPT 20.6µM, TDP1 cell CPT inconclusive (no result: IL1B secr inh, HT1080 IDH1KD tx, ELG1 repair inh, HT1080NT lethal)
COc1ccc(C(=O)CSc2nnc(Cn3cnc4ccccc43)o2)cc1	IL1B secr inh inconclusive, TDP1 cell noCPT 16µM, ELG1 repair inh inconclusive, TDP1 cell CPT 8.2µM
COc1ccc(C(=O)Nc2ccccc2C(=O)NCc2cccnc2)cc1	TDP1 cell noCPT inconclusive, HT1080 IDH1KD tx inconclusive, TDP1 cell CPT 14.6µM, HT1080NT lethal inconclusive
CS(=O)(=O)Nc1cccc(-c2ccc3ncnc(Nc4ccccc4)c3c2)c1	TDP1 cell noCPT 21µM, TDP1 cell CPT inconclusive (no result: IL1B secr inh, HT1080 IDH1KD tx, ELG1 repair inh, HT1080NT lethal)
COc1ccc(N2CC(C(=O)Nc3cc(C(F)(F)F)ccc3N3CCCC3)CC2=O)c(OC)c1 (stereo unspecified)	TDP1 cell noCPT 23µM, HT1080 IDH1KD tx 21µM, TDP1 cell CPT inconclusive, HT1080NT lethal 21µM
CCCCNC(=O)c1sc(=S)n2c1[nH]c(=O)c1ccccc12	TDP1 cell noCPT inconclusive, ELG1 repair inh inconclusive
COc1ccccc1NC(=O)CSC1CC(=O)N(c2ccc3c(c2)OCO3)C1=O (stereo unspecified)	TDP1 cell noCPT 6.5µM, TDP1 cell CPT 4.6µM
Cc1cc(C)n(CCc2nc(-c3ccc(C(C)(C)C)cc3)cs2)n1	IL1B secr inh -50.7, TDP1 cell noCPT 11.6µM, TDP1 cell CPT 23.1µM
CC(=O)c1c(C)[nH]c(C(=O)OCc2nnc(-c3ccc([N+](=O)[O-])cc3)o2)c1C	TDP1 cell noCPT 14.6µM, HT1080 IDH1KD tx inconclusive, ELG1 repair inh inconclusive, TDP1 cell CPT 23.1µM, HT1080NT lethal 23.1µM
CCOc1ccccc1N(CC(=O)NCCSCc1ccco1)S(=O)(=O)c1ccccc1	TDP1 cell noCPT inconclusive, TDP1 cell CPT inconclusive
Cc1ccc2[nH]c(=O)c(CN(CCc3ccccc3)C(c3nnnn3Cc3ccco3)C(C)C)cc2c1 (stereo unspecified)	IL1B secr inh -91, TDP1 cell noCPT 23µM, HT1080 IDH1KD tx 16µM, ELG1 repair inh 18µM, TDP1 cell CPT 29µM, HT1080NT lethal inconclusive
CCSc1nc(C)cc(C)c1S(=O)(=O)c1ccccc1C	TDP1 cell noCPT 20.6µM, TDP1 cell CPT inconclusive
CCN1CCN(c2sc(S(=O)(=O)CC)nc2S(=O)(=O)c2ccc(Cl)cc2)CC1	IL1B secr inh -66 (no result: ELG1 repair inh)
c1ccc(C[C@H]2CNCCN2CC2(c3ccccc3)CC2)cc1	TDP1 cell noCPT inconclusive, TDP1 cell CPT inconclusive
C=CCNC(=O)c1onc(CSc2cc(C)cc(C)c2)c1C(=O)NCC=C	IL1B secr inh -103.8, TDP1 cell noCPT 18.4µM, ELG1 repair inh inconclusive, TDP1 cell CPT inconclusive
CCCC(=O)NC(Nc1c(C)n(C)n(-c2ccccc2)c1=O)C(Cl)(Cl)Cl (stereo unspecified)	none
CSc1ccc(CNC(=O)Cn2c(-c3cccs3)cc3cc(F)ccc32)cc1	TDP1 cell noCPT inconclusive (no result: IL1B secr inh, HT1080 IDH1KD tx, ELG1 repair inh, HT1080NT lethal)
CCN(CC(=O)Nc1ccc(N2CCOCC2)cc1)C(=O)Cc1ccccc1	ELG1 repair inh inconclusive
Cc1cc(OC(C)C(=O)N(Cc2ccco2)C2CCS(=O)(=O)C2)ccc1Cl (stereo unspecified)	TDP1 cell noCPT inconclusive, TDP1 cell CPT inconclusive
COc1ccc(-c2onc(C)c2C)cc1S(=O)(=O)NCc1ccc(C)o1	TDP1 cell noCPT 3.3µM, TDP1 cell CPT 2.9µM (no result: IL1B secr inh, HT1080 IDH1KD tx, ELG1 repair inh, HT1080NT lethal)
O=C(Nc1ccccc1)c1ccc(-n2nncc2-c2ccccc2)cc1	TDP1 cell noCPT inconclusive, TDP1 cell CPT 10µM (no result: IL1B secr inh, HT1080 IDH1KD tx, ELG1 repair inh, HT1080NT lethal)
Cc1c([C@H]2[C@@H](CC#N)C2(C)C)c2ccccc2n1C	none
CCOC(=O)N1CCN(C(=O)c2oc3ccc(S(=O)(=O)N4CCCCCC4)cc3c2C)CC1	TDP1 cell noCPT 13µM, ELG1 repair inh inconclusive, TDP1 cell CPT 15µM
Cc1cc(C)c2c3c(sc2n1)C(=O)N(c1ccccc1C)CC(=O)N3	ELG1 repair inh inconclusive
CCOC(=O)N1CCN(CCC(=O)Nc2cccc(C)c2)CC1	none
CC(C)(C)NC(=O)CC1C[C@H](C(=O)N2CCCCC2)[C@@]2(C)c3[nH]c4ccccc4c3CCN2C1=O (stereo partly specified)	TDP1 cell noCPT inconclusive
O=C1NC[C@H](Cc2ccccc2)N(CCc2cc(C(F)(F)F)cc(C(F)(F)F)c2)C1=O	TDP1 cell noCPT inconclusive, TDP1 cell CPT inconclusive (no result: IL1B secr inh, ELG1 repair inh)
CCOC(=O)N1CCN(C(=O)c2oc3ccc(S(=O)(=O)N4CC(C)CC(C)C4)cc3c2C)CC1 (stereo unspecified)	IL1B secr inh inconclusive, TDP1 cell noCPT inconclusive, ELG1 repair inh inconclusive, TDP1 cell CPT inconclusive
O=C(NC1CCN(Cc2cccc([N+](=O)[O-])c2)CC1)c1ccccc1	none
c1ccc(CNc2nc(NCCc3ccncc3)c3sccc3n2)cc1	IL1B secr inh -98, TDP1 cell noCPT 10µM, HT1080 IDH1KD tx inconclusive, TDP1 cell CPT 18µM, HT1080NT lethal inconclusive (no result: ELG1 repair inh)
CCCOc1ccc(-c2cc(C(F)(F)F)c(C#N)c(SCC(=O)O)n2)cc1	IL1B secr inh -71
CC(=O)Nc1ccc(NC(=O)C2Cc3c(-c4cccc(F)c4)ccnc3O2)cc1 (stereo unspecified)	none (no result: ELG1 repair inh)
